Source: PubChem BioAssay (Sanford-Burnham Center for Chemical Genomics)
Hits are enriched below; roughly 3% of the tested compounds scored in any of these assays.
C8 TRAIL sens = sensitizes caspase-8 expressing cells to TRAIL | NB7+C8 cells + TRAIL, ATPlite viability luminescence | inhibition (viability loss, TRAIL sensitization), % at 10 µM | 360,000 tested, 1% active;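 active means compounds causing at least 50% loss of cell viability in the single-dose screen, relative to plate controls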
SENP8 block-1 = blocks the human protease SENP8; Q96LD8; inhibition, % at 10 µM; purified SENP8, Z-RLRGG-aminoluciferin cleavage, luminescence; AID 2540; 330,000 tested, 1.2% active; in the data active means inhibition above about 50%
Target sequence (Q96LD8 whole entry, looked up): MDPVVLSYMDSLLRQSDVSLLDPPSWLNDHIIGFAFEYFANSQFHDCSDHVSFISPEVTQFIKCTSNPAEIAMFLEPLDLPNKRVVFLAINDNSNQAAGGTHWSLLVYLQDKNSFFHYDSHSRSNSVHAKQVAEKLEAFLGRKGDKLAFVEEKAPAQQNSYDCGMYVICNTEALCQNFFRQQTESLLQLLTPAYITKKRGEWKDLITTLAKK
SENP8 block-2 = blocks human SENP8 cleavage of Nedd8 substrate. Q96LD8. recombinant SENP8, Nedd8 substrate fluorescence. inhibition, % at 20 µM. 360,000 tested, 0.64% active; in the data active means inhibition mostly above about 40%, no sharp cut-off; inactive means mostly below about 27%
PPC-1+TRAIL kill = compounds killing PPC-1 cancer cells with TRAIL present (potentiator screen, no TRAIL-free arm) | PPC-1 cells + TRAIL, ATPLite viability luminescence | cell killing (% activity), % at 4 µM or 5 µM | 220,000 tested, 0.41% active;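 active means cell killing above 50% in the first pass at 4 µM, then a duplicate retest at 5 µM averaging 50% or more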;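 further: plate controls were cells with TRAIL plus DMSO for no effect and medium-only wells lacking cells for full effect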
SENP7 block = blocks the human protease SENP7; recombinant SENP7, Z-RLRGG-aminoluciferin luminescence, 40 min; inhibition, % at 5 µM; Q9BQF6; AID 434973; 330,000 tested, 1.5% active;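 active means inhibition above about 50% at the single test dose, limit read from the data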;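 further: plate controls were DMSO with enzyme for no effect and no enzyme buffer wells for full effect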
SENP6 inh = inhibitors of human SENP6 protease; 330,000 tested, 1.8% active; Recombinant SENP6 catalytic domain, aminoluciferin luminescence; inhibition, % at 10 µM; AID 2599; Q9GZR1;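 active means inhibition above about 50% at the single tested dose, limit read from the data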;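 further: plate controls were DMSO wells with enzyme for no effect and DMSO wells lacking enzyme for full effect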
SENP8 confirm = human SENP8 inhibition, confirmed | shares compounds with SENP7 block | Recombinant SENP8, Z-RLRGG-aminoluciferin luminescence, 60 min | inhibition, % at 12.5 µM | 6,200 tested, 40% active;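 active means mean inhibition across replicates above about 50%, limit read from the data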
SENP6 conf = confirmation of human SENP6 protease inhibitors | shares compounds with SENP7 block | recombinant SENP6, Z-RLRGG-aminoluciferin luminescence | inhibition, % at 12.5 µM | 6,200 tested, 58% active | AID 488915
SENP7 conf = confirmation of human SENP7 protease inhibitors; shares compounds with SENP7 block; recombinant SENP7, Z-RLRGG-aminoluciferin luminescence, 40 min; inhibition, % at 12.5 µM; 6,200 tested, 69% active
Casp3 SENP sel = selectivity test for SENP inhibitors: human caspase-3 inhibition. shares compounds with SENP7 block. inhibition, % at 12.5 µM. purified caspase-3, Z-DEVD-aminoluciferin luminescence, 60 min. 6,200 tested, 60% active;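 active means mean inhibition above about 50%, limit read from the data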;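 further: plate controls were enzyme with DMSO for no effect and wells without caspase-3 for full effect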
Target sequence (P42574 28-227 limits assumed): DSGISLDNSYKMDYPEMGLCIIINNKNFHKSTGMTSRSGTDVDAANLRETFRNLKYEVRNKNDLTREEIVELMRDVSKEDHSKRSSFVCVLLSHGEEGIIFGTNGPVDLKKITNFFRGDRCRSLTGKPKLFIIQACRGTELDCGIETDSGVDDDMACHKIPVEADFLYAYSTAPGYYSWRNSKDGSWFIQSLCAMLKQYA
SENP luc ctr = interferes with luciferase luminescence in SENP counter-screen; shares compounds with SENP7 block; Pre-incubated SENP8/Z-RLRGG-aminoluciferin, luciferase luminescence interference; inhibition, % at 12.5 µM; 6,200 tested, 39% active; AID 488919;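 active means mean inhibition above about 50% when retested at one dose, limit read from the data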;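 further: plate controls were DMSO wells with completed reaction for no effect and substrate without enzyme for full effect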
* = called active by the depositor; i = inactive; x = not tested or not shown.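 How the source made its calls, unless noted: active means mean inhibition above about 50% in the one-dose retest (limit read from the data); inactive means the rest.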

SMILES	C8 TRAIL sens	SENP8 block-1	SENP8 block-2	PPC-1+TRAIL kill	SENP7 block	SENP6 inh	SENP8 confirm	SENP6 conf	SENP7 conf	Casp3 SENP sel	SENP luc ctr
O=[N+]([O-])c1c(Nc2ccccc2O)ccc2nonc12	-3	-1	19	x	0	-7	x	x	x	x	x
O=C(O)c1cccc(-c2nnn(Cc3ccccc3Cl)n2)c1	4	56*	18	-3	43	82*	12	83*	94*	44	44
CCNC(=O)COc1ccc(-c2ccccc2)cc1	14	-19	31	-2	-4	-19	x	x	x	x	x
COc1ccc(/C(N)=N/OC(=O)c2ccc(Br)o2)cc1	42	2	14	x	16	43	x	x	x	x	x
Cc1ccc(CN2CCN(CC(=O)N/N=C/c3ccccc3F)CC2)cc1	21	30	16	5	5	55*	11	23	50	7	2
O=C(NC1C(=O)NNC1c1ccccc1)c1ccc(F)cc1 (centres undefined)	6	3	38	14	6	-9	x	x	x	x	x
CCOc1ccc(Cn2nnc(-c3ccc(S(C)(=O)=O)cc3)n2)cc1OCC	-5	-9	14	x	-5	-4	x	x	x	x	x
O=C(O)c1cccnc1Nc1ccc(Cl)cc1	32	56*	18	-1	21	66*	72*	70*	85*	72*	74*
COc1ccc(C2=NN3C(C2)c2ccccc2OC32C(=O)N(C)c3ccccc32)cc1 (centres undefined)	0	79*	-452	-25	80*	91*	12	4	14	8	5
COc1cccc(C(=O)Nc2nc(C)cs2)c1	20	17	15	20	42	52*	31	32	72*	69*	50*
Cc1ccc(-c2cc3nc(C)cc(N4CCN(C(=O)c5ccoc5)CC4)n3n2)cc1	-4	x	-300	x	x	x	x	x	x	x	x
CCCC(=O)Nc1ccc(NC(=O)c2cc3ccccc3o2)c(OC)c1	-2	2	-22	x	54*	29	8	6	27	19	7
CCOc1ccccc1-c1cc(C(=O)N/N=C/c2cccnc2)c2ccccc2n1	11	6	-168	x	3	12	x	x	x	x	x
S=C(Nc1ccc(Cl)cc1)c1nc2ccccc2[nH]1	69*	41	9	26	33	59*	13	48	92*	71*	11
Cc1ccccc1C1=NC(c2ccc(F)cc2F)ON1 (centres undefined)	2	35	20	34	34	66*	-14	5	40	14	5
COc1ccc(/C(N)=N/OC(=O)c2cccs2)cc1	17	58*	11	14	15	77*	64*	74*	95*	75*	82*
CC(NC(=O)CSC(=S)N1CCCC1)c1ccc(S(N)(=O)=O)cc1 (centres undefined)	-26	1	13	x	3	5	x	x	x	x	x
COc1ccc(/C=C2\COc3ccccc3C2=O)c(OC)c1	0	-37	-7	x	-27	3	x	x	x	x	x
CSc1ccccc1NC(=O)Nc1ccc(Cl)cc1	23	92*	13	13	96*	7	3	96*	101*	85*	63*
N#CC(C#N)=NNc1ccc([N+](=O)[O-])cc1	-19	74*	24	6	44	81*	11	82*	93*	61*	83*
O=C(Nc1ccccc1)c1ccc(CSc2ccccn2)cc1	10	93*	16	30	98*	97*	87*	98*	103*	96*	7
COCCn1c(N)c(C(=O)OCc2ccccc2)c2nc3ccccc3nc21	5	61*	-284	13	45	73*	-14	8	8	-6	0
Cc1ccc2[nH]cc(CCNS(=O)(=O)c3ccc(F)cc3)c2c1	-7	-7	14	x	-2	10	x	x	x	x	x
NC(=O)c1c(NC(=O)c2ccccc2)sc2c1CCc1ccccc1-2	24	-4	-272	4	64*	10	-26	-18	-6	-6	-9
O=C(O/N=C1\CCCc2ccccc21)c1cccc(Cl)c1	-3	46	5	31	82*	83*	66*	64*	90*	65*	43
SMILES	C8 TRAIL sens	SENP8 block-1	SENP8 block-2	PPC-1+TRAIL kill	SENP7 block	SENP6 inh	SENP8 confirm	SENP6 conf	SENP7 conf	Casp3 SENP sel	SENP luc ctr
CC(=O)c1ccc(NC(=O)CC2Nc3cccc4cccc(c34)NC2=O)cc1 (centres undefined)	-2	50*	-9	-5	56*	89*	8	7	-6	-6	-13
Cn1c(SCc2ccccc2)nnc1-c1ccco1	20	-6	6	14	8	-1	x	x	x	x	x
CC(=NNC(=O)c1cccs1)c1ccc2c(c1)OCCO2	12	-11	-49	x	-14	-2	x	x	x	x	x
CCCCN1C(=O)C(CC(=O)NCC2CCCCC2)CC(C(=O)N(CC)CC)=C1C (centres undefined)	14	x	-7	x	x	x	x	x	x	x	x
COc1cc(/C=C/c2ccc3cccc(O)c3n2)cc(Cl)c1OC	49	47	-63	x	55*	58*	-15	23	-3	13	5
Cc1ccc(S(=O)(=O)NN=C2CCN(Cc3ccccc3)CC2)cc1	-1	0	6	11	-6	9	x	x	x	x	x
CC1(C(=O)NS(=O)(=O)c2cccs2)CCN1C(=O)Cc1ccc(Cl)cc1Cl (centres undefined)	-3	x	10	x	x	x	x	x	x	x	x
Nc1ccc(C(=O)OCC(=O)NC(=O)c2ccccc2)cc1[N+](=O)[O-]	7	2	9	x	-2	-1	x	x	x	x	x
COc1ccc(NS(=O)(=O)c2ccc3c(c2)N(C(C)=O)CC(C)S3)c(OC)c1 (centres undefined)	16	-8	13	x	-16	-24	x	x	x	x	x
COc1cccc(CC(=O)OCC(=O)NC(C)c2ccc(F)cc2)c1 (centres undefined)	0	-8	12	x	6	-9	x	x	x	x	x
O=C1CCCC(=NNC(=O)c2cc3ccccc3cc2O)C1	30	89*	-192	x	88*	90*	89*	92*	101*	93*	88*
CCOC(=O)c1sc(NC(=O)c2ccc(C)o2)nc1C	39	64*	-99	35	12	70*	36	74*	91*	84*	19
Cc1ccc(C(=O)OCC(=O)Nc2ccccc2Cl)c(O)c1	-3	-18	5	14	66*	17	12	12	5	9	6
